Sampled rows, rich in hits. Any-hit rate of the full collection: about 7.4%.
ERK AVP inh = qHTS Assay for Inhibitors of the ERK Signaling Pathway using a Homogeneous Screening Assay; HEK293-V1b, vasopressin-stimulated pERK AlphaScreen; Potency, µM (doses to about 57.5 µM), most hits filed as inhibitors; 0.99% of 72,000 active; AID 995, 2007; note: nearly all actives have a fitted effect of over 55% in size
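Phosphorylated ERK1/2 detected via AlphaScreen bead proximity in lysates of V1b-expressing HEK293 cells given 25 nM vasopressin for 5 min after 30 min compound exposure (37 °C). AC50 from Hill equation; basal DMSO 0%, vasopressin 100%.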
Tau fil binding = qHTS Assay for Tau Filament Binding; 2% of 71,000 active; Microtubule-associated protein tau (Homo sapiens), P10636; Potency, µM (titrated, usually from 57.1 µM); recombinant tau filaments, thioflavin S fluorescence, 15 h; filaments grown with octadecylsulfate alongside compound;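 note: actives lower thioflavin S fluorescence by blocking filaments or displacing dye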
Target sequence (P10636 whole entry, looked up): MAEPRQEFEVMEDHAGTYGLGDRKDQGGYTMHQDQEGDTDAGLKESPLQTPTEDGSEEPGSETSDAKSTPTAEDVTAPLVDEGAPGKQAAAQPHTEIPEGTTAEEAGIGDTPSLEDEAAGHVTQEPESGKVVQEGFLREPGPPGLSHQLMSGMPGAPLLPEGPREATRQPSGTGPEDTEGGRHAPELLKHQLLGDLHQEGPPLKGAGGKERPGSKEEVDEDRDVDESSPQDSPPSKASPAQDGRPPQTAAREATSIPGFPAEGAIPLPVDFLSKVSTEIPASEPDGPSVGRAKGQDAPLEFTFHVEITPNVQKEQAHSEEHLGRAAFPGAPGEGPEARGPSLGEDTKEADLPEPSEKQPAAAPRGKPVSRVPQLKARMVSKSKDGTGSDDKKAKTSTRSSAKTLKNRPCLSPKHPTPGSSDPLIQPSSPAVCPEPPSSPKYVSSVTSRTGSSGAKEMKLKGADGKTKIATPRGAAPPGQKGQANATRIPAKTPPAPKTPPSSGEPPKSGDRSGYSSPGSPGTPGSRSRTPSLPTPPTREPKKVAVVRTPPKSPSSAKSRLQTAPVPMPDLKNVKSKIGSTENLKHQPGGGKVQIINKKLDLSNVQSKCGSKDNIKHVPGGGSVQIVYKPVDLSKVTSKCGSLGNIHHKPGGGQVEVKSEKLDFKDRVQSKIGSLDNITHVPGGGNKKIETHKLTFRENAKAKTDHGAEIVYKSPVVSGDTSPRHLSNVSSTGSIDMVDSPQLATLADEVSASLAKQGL
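Recombinant tau protein (human, 1 uM final) plus 30 uM ODS in HEPES pH 7.4 with NaCl, DTT and thioflavine S. Compound present from the start; fluorescence at 510 nm after 15 h, 37 C.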
CRE-bla Fsk = Cell signaling CRE-BLA (Fsk stim); Potency, µM (doses to about 38.2 µM), hits mostly activators; CHO CRE-bla reporter (cAMP response element driving beta-lactamase), forskolin EC10, beta-lactamase ratio; 2.5% of 71,000 active; active = well fitted activation curve with a large enough effect in the signal ratio, with a control signal flat, not every such curve was filed as active; inconclusive = small, poorly fitted or top-dose-only effect, or effect the other way, or a change in a side signal; the % refers to the signal ratio
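Forskolin analogue NKH 477 at EC10 stimulated CRE-driven beta-lactamase in CHO cells alongside compound dilution series. Beta-lactamase was measured with CCF4, excitation 405 nm, emission ratio 460/530 nm.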
TSHR ag = qHTS Assay for Agonists of the Thyroid Stimulating Hormone Receptor. 0.48% of 73,000 active. Thyrotropin receptor (Homo sapiens), P16473. Potency, µM (doses to about 57.1 µM), hits mostly activators. AID 926, 2007. HEK293-CNG-TSHR cells (CNG channel as cAMP sensor), membrane potential dye, cAMP; active = well fitted activation curve with a large enough effect in the main read-out, with a control signal flat, not every such curve was filed as active; inconclusive = small, poorly fitted or top-dose-only effect, or a change in a side signal; inactive = no such curve, though single readings can be large or run the other way; reference of the percent scale not stated here;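 note: the control signal comes from parental cells without the receptor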
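HEK 293 cells stably expressing TSHR and a cAMP-gated CNG channel; parental CNG-only cells as counterscreen. Cells preloaded 60 min with membrane potential dye plus 100 uM RO 20-1724, then compound 30 min; fluorescence read at 590 nm.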
HEK293 cAMP cs = qHTS Assay for Agonists of the Thyroid Stimulating Hormone Receptor: Activators of Intracellular cAMP Concentrations in Parental HEK 293 | parental HEK293 CNG cAMP sensor, membrane potential fluorescence | 2.5% of 73,000 active | AID 938, 2007 | Potency, µM (doses to about 57.1 µM), usual class: activators; note: nearly all actives have a fitted effect of over 55% in size
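Parental HEK 293 cells stably expressing a cAMP-gated CNG channel were loaded with membrane potential dye containing 100 uM RO 20-1724 for 60 min. Compound added for 30 min; depolarization read as fluorescence intensity at 590 nm.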
Of the large screens only hits and unclear results are named; the others gave an inactive call. Unless noted, calls come from the whole dose curve; as a rule, active = well fitted curve in the direction sought with a large enough effect; inconclusive = small, poorly fitted or top-dose-only effect, or another doubt; inactive = no such curve, though single readings can be large; an effect the other way counts as inactive or inconclusive.

COc1cc(-c2c(C#N)c(N)nc3c2c(C)nn3-c2ccc(C)c(C)c2)cc(OC)c1OC	CRE-bla Fsk 2.5µM
Nc1[nH]nc2nc3ccccc3nc12	Tau fil binding 40µM, CRE-bla Fsk inconclusive
CC(=O)c1c(C)[nH]c(C(=O)OCCCCN2C(=O)c3ccccc3C2=O)c1C	ERK AVP inh 13µM (no result: TSHR ag)
O=C1/C(=C/c2ccccc2)[C@@H](NC2CCCCC2)c2ccccc21	CRE-bla Fsk inconclusive
COc1ccc(-n2c(N)c(C(=O)NCc3ccco3)c3nc4ccccc4nc32)c(OC)c1	CRE-bla Fsk inconclusive
Cc1cnc(CNc2ncnc3ccc(-c4ccc(N(C)C)cc4)cc23)cn1	ERK AVP inh inconclusive, Tau fil binding 25µM, CRE-bla Fsk inconclusive
COc1ccc(C(=O)Nc2cccc(C)c2)cc1S(=O)(=O)N1CCOCC1	TSHR ag inconclusive, HEK293 cAMP cs inconclusive
Nc1nc(-c2ccc3ccccc3c2)cc(-c2cc(-c3ccc4ccccc4c3)nc(N)n2)n1	none
CC(C)Cn1c(N)c(C(=O)COC(=O)c2cc(-c3ccccc3)nc3ccccc23)c(=O)n(C)c1=O	none (no result: Tau fil binding, CRE-bla Fsk, TSHR ag, HEK293 cAMP cs)
Nc1c(C(=O)NCc2ccco2)sc2nc3c(cc12)C(=O)CCC3	ERK AVP inh inconclusive, Tau fil binding 20µM, CRE-bla Fsk inconclusive
O=C(O)/C=C\[C@H](O)c1ccc(Cl)cc1	TSHR ag inconclusive, HEK293 cAMP cs inconclusive
COC(=O)c1c(N)n(-c2cc(OC)cc(OC)c2)c2nc3ccccc3nc12	Tau fil binding 7.9µM, CRE-bla Fsk inconclusive
CCN(CC(=O)O)CC(=O)O	none
CC(C)N(Cc1nc(-c2ccc(Cl)cc2)no1)C(=O)CCC1CCCC1	TSHR ag inconclusive, HEK293 cAMP cs 20µM
Cc1nc2sc3c(c2c(=O)n1/N=C/c1ccco1)CCCC3	TSHR ag inconclusive, HEK293 cAMP cs 25µM
O=C1OC(O)C(C(Cl)Cl)=C1Cl (configuration not stated)	CRE-bla Fsk inconclusive
CCCc1cc(C(N)=O)c(NC(=O)c2ccoc2C)s1	CRE-bla Fsk 10µM
O=C(Cn1c(NCCO)nc2ccccc21)c1cccs1	none
O=c1c(-c2ccc(F)c(F)c2)nc2cncnc2n1Cc1ccc(F)cc1	ERK AVP inh inconclusive, Tau fil binding 16µM, TSHR ag inconclusive
OCCNc1nc(C2CC2)nc2c1nnn2Cc1ccccc1Cl	ERK AVP inh inconclusive, CRE-bla Fsk inconclusive
Cc1sc(NC(=O)CSc2nc(N)n(CC(=O)c3ccccc3)n2)c(C#N)c1C	CRE-bla Fsk 5µM
Cc1ccc(-c2noc(CN(C(=O)CCCCCN3C(=O)c4ccccc4C3=O)C(C)C)n2)cc1	Tau fil binding inconclusive
CC1(C)CC(Nc2ccc(Nc3ccccc3)cc2)CC(C)(C)N1	Tau fil binding 1.6µM
CCCCc1cc(=O)oc2cc(C)c(CN3CCCC3)c(O)c12	Tau fil binding 20µM
Cc1ccc2nsnc2c1S(=O)(=O)N1CCN(Cc2ccc3c(c2)OCO3)CC1	Tau fil binding 16µM
COC(=O)c1ccc(OC)c(CSc2nnc(COc3ccc(Cl)cc3)o2)c1	CRE-bla Fsk inconclusive, TSHR ag inconclusive, HEK293 cAMP cs inconclusive
COc1ccc(OC)c(N=c2oc3cc(O)ccc3cc2C(N)=O)c1	ERK AVP inh inconclusive, CRE-bla Fsk 10µM
O=C(O)C(F)(F)C(F)(F)C(F)(F)C(F)(F)C(=O)O	none
COc1cc(NC(=O)C2CCCO2)c(OC)cc1NC(=O)c1ccccc1 (configuration not stated)	Tau fil binding 25µM, CRE-bla Fsk inconclusive
CCN1C(=O)[C@H]2[C@H]3[C@H](O)[C@H](O)C/C(=N/O[C@@H](C)CN4CCCc5nc(C)c(C)cc54)[C@@H]3CC[C@@H]2C1=O	none (no result: Tau fil binding, CRE-bla Fsk)
Clc1ccc(C(c2nnnn2C2CCCCC2)N(Cc2cccnc2)Cc2ccco2)cc1 (configuration not stated)	TSHR ag inconclusive, HEK293 cAMP cs 3.2µM
Cc1[nH]nc2nc(SCC(=O)NCC3CCCO3)n(-c3ccc(Br)cc3)c(=N)c12 (configuration not stated)	CRE-bla Fsk 7.9µM
O=c1c2ccccc2sc2c(CO)ccc(NCCN3CCCCC3)c12	Tau fil binding 3.2µM
NC(=O)NCC12CC3CC(CC(C3)C1)C2	TSHR ag inconclusive
O=C(Nc1cccc(Oc2ccc3c(c2)C(=O)NC3=O)c1)c1ccco1	Tau fil binding 25µM, CRE-bla Fsk inconclusive (no result: TSHR ag)
COC(=O)c1ccc(C(NC(=O)OCc2ccccc2)/C(I)=C/[C@@H](C)C(=O)NCc2ccc(C)o2)cc1 (some centres not stated)	CRE-bla Fsk inconclusive (no result: TSHR ag)
COCCNc1ncnc2ccc(-c3ccc(N(C)C)cc3)cc12	ERK AVP inh inconclusive, Tau fil binding 16µM
O=C1c2ccccc2C(=O)N1Cc1nc2ccccc2c(=O)n1CCCn1ccnc1	none
Cc1cccc2cc3c(NC(=O)CC(C)C)nn(C)c3nc12	CRE-bla Fsk 10µM
Cc1nn(-c2ccccc2C(=O)O)c(=O)c2ccccc12	CRE-bla Fsk inconclusive, TSHR ag 10µM
C/C=C/Cn1c(SC)nc2c1c(=O)[nH]c(=O)n2C	CRE-bla Fsk 10µM
CCc1c(C)sc(NC(=O)c2cc(C)on2)c1C#N	none
COc1cc(NC(=O)c2ccccc2)c(OC)cc1NC(=O)CN1CCOCC1	CRE-bla Fsk inconclusive
COC(=O)c1ccc(Oc2nc(C)cc(Oc3ccccc3)n2)cc1	CRE-bla Fsk inconclusive
Cc1noc(C)c1-c1cc(NC2CC2)ncn1	none
COc1ccc(CCn2c(C)cc(C(=O)CSc3nnnn3C)c2C)cc1	TSHR ag inconclusive, HEK293 cAMP cs inconclusive
O=C(C[C@@H]1C=Cc2ccccc2N1C(=O)c1ccccc1)c1ccccc1	TSHR ag inconclusive, HEK293 cAMP cs inconclusive
CCCCCn1c(N)c(C#N)c2nc3ccccc3nc21	CRE-bla Fsk 10µM
CC(C)N(Cc1nc(-c2ccccc2)no1)C(=O)COc1ccccc1	ERK AVP inh inconclusive (no result: TSHR ag)
CCOC(=O)c1cccc(NC(=O)CN2C(=O)C3C4C=CC(C4)C3C2=O)c1 (configuration not stated)	none
CC(C)CC(=O)Nc1ccc(-c2cn3ccsc3n2)cc1	Tau fil binding 13µM
Cc1nc(N2CCOCC2)c2nc(-c3ccccc3)n(CCN3CCCC3)c2n1	TSHR ag inconclusive, HEK293 cAMP cs inconclusive
CN(C)C(=O)c1ccc(-c2ccc3ncnc(NCc4cccs4)c3c2)cc1	ERK AVP inh 31.6µM, CRE-bla Fsk inconclusive
Cc1nc2ccccn2c1-c1nnco1	CRE-bla Fsk inconclusive

Screens from PubChem.
